Screening data deposited in PubChem BioAssay by Sanford-Burnham Center for Chemical Genomics.
CF NFkB block: inhibitors of cystic fibrosis induced NF-kB; KKLEB NF-kB-GFP reporter, PAF-induced, GFP fluorescence overnight; hit rate 0.86% among 360,000; AID 588850; inhibition, % at 5 µM;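 active means at least 50% inhibition at 5 µM, scaled per plate between neutral and stimulator controls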;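 further: PAF is a Pseudomonas aeruginosa culture filtrate used as stimulus; plate controls were PAF-stimulated DMSO wells for no effect and unstimulated DMSO wells for full effect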
TROY NFkB inh: TROY signaling inhibition; inhibition, % at 10 µM; AID 1347056; Q293 LMP1-TROYcd NF-kB luciferase reporter, 4 h; hit rate 0.98% among 360,000;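 active means compounds whose plate-normalised and pattern-corrected inhibition of the luciferase reporter signal at the single screening dose is 50% or more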
KKLEB tox: CF airway cell cytotoxicity counter-screen; activity change (cytotoxicity), % at 5 µM; hit rate 0.36% among 360,000; KKLEB CF airway cells viability, ATPlite luminescence, overnight; stronger effect = lower value; cells stimulated with P. aeruginosa culture filtrate;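 active means corrected activity change at or below -50% at 5 µM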
HIF-2a inh: HIF-2a inhibition; 786-0 RCC cells HIF-2a reporter, luciferase luminescence, overnight; inhibition, % at 18.8 µM; hit rate 0.72% among 360,000;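 active means inhibition of the luminescence signal of 40% or more relative to plate controls, in a single-dose primary screen at 18.75 µM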
Peg3 promoter: reduces Peg3 promoter-driven luciferase expression in HeLa; hit rate 1.7% among 360,000; HeLa PEG-Prom luciferase reporter, luminescence, overnight; inhibition, % at 20 µM; AID 588405;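 active means inhibition of at least 50% at 20 µM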
TWEAK Fn14 block: TWEAK-Fn14 signaling inhibition; TWEAK-stimulated Fn14 reporter cells, luciferase luminescence, 8 h; inhibition, % at 10 µM; hit rate 2% among 360,000; in the data active means inhibition above about 50%
Mdm2-MdmX confirm: confirmation of inhibitors of human Mdm2/MdmX interaction, set 2. inhibition, % at 8 µM. shares compounds with HIF-2a inh. SaOS-2 split-luciferase Mdm2/MdmX complementation, luminescence. hit rate 99% among 740;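 active means mean inhibition of the luminescence signal across two replicates at or above 26 percent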
Target sequence (O15151 whole entry, looked up): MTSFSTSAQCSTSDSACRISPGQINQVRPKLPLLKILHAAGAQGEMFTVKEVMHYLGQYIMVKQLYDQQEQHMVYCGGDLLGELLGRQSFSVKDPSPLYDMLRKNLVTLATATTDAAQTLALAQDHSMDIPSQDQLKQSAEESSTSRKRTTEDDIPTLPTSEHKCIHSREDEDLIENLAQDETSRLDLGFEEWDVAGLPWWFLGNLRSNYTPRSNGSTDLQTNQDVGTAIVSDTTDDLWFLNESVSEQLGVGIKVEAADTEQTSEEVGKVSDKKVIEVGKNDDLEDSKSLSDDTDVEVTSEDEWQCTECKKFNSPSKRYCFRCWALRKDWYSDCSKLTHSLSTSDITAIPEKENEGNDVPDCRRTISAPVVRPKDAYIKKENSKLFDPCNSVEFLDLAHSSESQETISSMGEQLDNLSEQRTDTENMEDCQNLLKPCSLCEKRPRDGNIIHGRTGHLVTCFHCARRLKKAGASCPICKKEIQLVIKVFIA
Target sequence (Q00987 whole entry, looked up): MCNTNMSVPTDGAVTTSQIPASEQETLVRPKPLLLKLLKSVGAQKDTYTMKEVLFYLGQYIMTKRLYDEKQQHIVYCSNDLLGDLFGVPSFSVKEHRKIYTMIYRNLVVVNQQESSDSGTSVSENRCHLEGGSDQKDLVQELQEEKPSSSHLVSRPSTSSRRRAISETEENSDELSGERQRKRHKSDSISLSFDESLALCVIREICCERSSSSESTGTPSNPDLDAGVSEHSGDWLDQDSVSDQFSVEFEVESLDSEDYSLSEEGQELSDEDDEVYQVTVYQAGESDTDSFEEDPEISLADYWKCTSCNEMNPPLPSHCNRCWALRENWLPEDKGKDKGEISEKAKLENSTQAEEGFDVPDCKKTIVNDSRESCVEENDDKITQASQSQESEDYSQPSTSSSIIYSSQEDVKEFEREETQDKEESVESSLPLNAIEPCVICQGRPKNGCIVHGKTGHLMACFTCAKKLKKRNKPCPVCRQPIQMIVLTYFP
HIF-2a inh conf: confirmation of HIF-2a inhibitors | shares compounds with HIF-2a inh | inhibition, % at 18.8 µM | hit rate 56% among 1,800 | 786-0 RCC cells, HIF-2a luciferase reporter luminescence, overnight;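 active means mean inhibition across four replicates of at least 40 percent at the single tested concentration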
HIF-1a counter: HIF-1a inhibition counter-screen for HIF-2a hits | MiaPaCa-2 HIF-1a luciferase reporter, desferoxamine, overnight | hit rate 72% among 1,800 | inhibition, % at 18.8 µM | shares compounds with HIF-2a inh | AID 651589;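 active means mean inhibition of the reporter signal across four replicates at the single tested dose of 50% or more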
Numbers without * were called inactive. Shown are actives, neighbours in structure and some others; about 4% of the full set was active somewhere.

`O=C1CC(NS(=O)(=O)c2cccs2)CN1c1ccc(Cl)cc1` (configuration not stated) gave CF NFkB block -18, TROY NFkB inh -1, KKLEB tox 11, HIF-2a inh -9, Peg3 promoter -19 and TWEAK Fn14 block 2.
Screening N#CCCN(C(=O)COC(=O)c1nc(Cl)ccc1Cl)c1ccccc1 returned CF NFkB block 12, TROY NFkB inh -2, KKLEB tox -5, HIF-2a inh 4, Peg3 promoter -4 and TWEAK Fn14 block 2.
For CC(C)(C)OC(=O)N1Cc2ccccc2C[C@H]1C(=O)NCC(=O)Nc1ccc2c(c1)OCCO2 the results were CF NFkB block -5, TROY NFkB inh 82*, KKLEB tox 0, HIF-2a inh 47*, Peg3 promoter 40, TWEAK Fn14 block 96*, HIF-2a inh conf 58* and HIF-1a counter 81*.
NC(=O)COc1ccc(C(=O)/C=C2/C(=O)Nc3ccccc32)cc1 was read as CF NFkB block 10, TROY NFkB inh 1, KKLEB tox -7, HIF-2a inh 46*, Peg3 promoter 5, TWEAK Fn14 block 47, HIF-2a inh conf 35 and HIF-1a counter 25.
`CCn1nc([N+](=O)[O-])c(C(C#N)c2nc3cc(C(F)(F)F)ccc3s2)c(Cl)c1=O` (configuration not stated) gave CF NFkB block 61*, TROY NFkB inh 65*, KKLEB tox -35, HIF-2a inh -16, Peg3 promoter 14, TWEAK Fn14 block -12 and Mdm2-MdmX confirm 97*.
Screening COc1ccc(CN(C)CC(=O)NC(C)c2ccccc2)c(OC)c1 (configuration not stated) returned CF NFkB block 9, TROY NFkB inh 8, KKLEB tox 2, HIF-2a inh 12, Peg3 promoter 22 and TWEAK Fn14 block -21.
Cc1cccc2cc(C(c3nnnn3Cc3ccccc3)N3CCN(C)CC3)c(=O)[nH]c12 (configuration not stated) was read as CF NFkB block -7, TROY NFkB inh -13, KKLEB tox -15, HIF-2a inh 4, Peg3 promoter 4 and TWEAK Fn14 block 8.
For Cc1c(C(=O)Nc2nonc2-c2ccc(F)cc2)oc2ccc(F)cc12 the results were CF NFkB block 17, TROY NFkB inh 39, KKLEB tox -17, HIF-2a inh -7, Peg3 promoter 39, TWEAK Fn14 block 79* and Mdm2-MdmX confirm 90*.
`O=C1C=CC(=O)N1c1cccc(-c2ccccc2)c1` gave CF NFkB block 8, TROY NFkB inh -29, KKLEB tox 5, HIF-2a inh 76*, Peg3 promoter 109*, TWEAK Fn14 block -9, HIF-2a inh conf 68* and HIF-1a counter 40.
Screening COc1cc(CNCCc2ccc(S(N)(=O)=O)cc2)ccc1OCc1ccc(Cl)cc1 returned CF NFkB block 20, TROY NFkB inh -9, KKLEB tox -24, HIF-2a inh 75*, Peg3 promoter 92*, TWEAK Fn14 block -10, HIF-2a inh conf -8 and HIF-1a counter 94*.
`Cc1ccc(C)c(N=Nc2ccc(O)c3ncccc23)c1` gave CF NFkB block -21, TROY NFkB inh 78*, KKLEB tox 8, HIF-2a inh 16, Peg3 promoter 0, TWEAK Fn14 block 81* and Mdm2-MdmX confirm 100*.
`Cc1ccc(/C=N/NC(=O)c2nnn(-c3nonc3N)c2CSc2ccccc2)s1` gave CF NFkB block 3, TROY NFkB inh 3, KKLEB tox 6, HIF-2a inh -4, Peg3 promoter 28 and TWEAK Fn14 block -31.
`COc1ccc([N+](=O)[O-])c(S(=O)(=O)c2ccccc2)n1` gave CF NFkB block 85*, TROY NFkB inh 72*, KKLEB tox -55*, HIF-2a inh 82*, Peg3 promoter 111*, TWEAK Fn14 block 97*, Mdm2-MdmX confirm 103*, HIF-2a inh conf 88* and HIF-1a counter 84*.
For CS(=O)(=O)c1ccccc1C(=O)Nc1ccc(-c2nc3ccccc3[nH]2)cc1 the results were CF NFkB block -5, TROY NFkB inh -68, KKLEB tox 4, HIF-2a inh -194, Peg3 promoter -243 and TWEAK Fn14 block -19.
Cc1c(C(=O)N/N=C/c2c(O)ccc3ccccc23)nnn1-c1nonc1N was read as CF NFkB block 13, TROY NFkB inh 5, KKLEB tox -2, HIF-2a inh -1, Peg3 promoter 43, TWEAK Fn14 block -1 and Mdm2-MdmX confirm 92*.
COc1ccc(C(=O)Nc2nc3ccccc3[nH]2)cc1 was read as CF NFkB block 11, TROY NFkB inh 69*, KKLEB tox -29, HIF-2a inh 49*, Peg3 promoter 41, TWEAK Fn14 block 89*, HIF-2a inh conf 64* and HIF-1a counter 68*.
For C/C(=N\NC(=O)c1cc(C)[nH]n1)c1cccs1 the results were CF NFkB block 15, TROY NFkB inh -39, KKLEB tox -4, HIF-2a inh -72, Peg3 promoter -35 and TWEAK Fn14 block 19.
Screening COc1ccc(C(C)(O)c2nc(-c3cccc(C#N)c3)cs2)cc1 (configuration not stated) returned CF NFkB block 6, TROY NFkB inh 16, KKLEB tox -3, HIF-2a inh 1, Peg3 promoter 19 and TWEAK Fn14 block 15.
Screening O=C(NC1CCCCC1)N(Cc1nc2ccccc2c(=O)[nH]1)C1CCCCC1 returned CF NFkB block 9, TROY NFkB inh -10, KKLEB tox -3, HIF-2a inh -75, Peg3 promoter -10 and TWEAK Fn14 block -12.
`CC(C)C(=O)NC(c1cccc([N+](=O)[O-])c1)c1ccc2cccnc2c1O` (configuration not stated) gave CF NFkB block 8, TROY NFkB inh -11, KKLEB tox -9, HIF-2a inh 20, Peg3 promoter 63*, TWEAK Fn14 block 5 and Mdm2-MdmX confirm 88*.
`COC(=O)C1=C(C)N(c2cc(C)cc(C)c2)/C(=C/c2ccc(O)cc2)C1=O` gave CF NFkB block -5, TROY NFkB inh 13, KKLEB tox 11, HIF-2a inh 44*, Peg3 promoter 33, TWEAK Fn14 block 58*, HIF-2a inh conf 24 and HIF-1a counter 61*.
